Experimental data: PubChem BioAssay (NCI)
About 83,000 compounds went through this panel and 20% of them were active in at least one assay; those are over-represented in the sample as a whole.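 Activity criterion: percent growth below 10, measured after cells in 96-well plates were exposed to a single compound concentration for 48 hours.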 Calls of active or inactive are those of the source.

test system: OVCAR-3 ovarian; assay: NCI-60 one-dose screen, 48 h (100 = growth as untreated, 0 = no growth, -100 = all killed); details: 10 µM unless noted

Q: `O=S(=O)(NCCCNc1nccc(-c2c(-c3ccc(F)c(O)c3)nc3sccn23)n1)c1ccc(Cl)cc1` was tested. Which growth did it give?
A: 88.7% (inactive)

Q: `Nc1ccc(S(=O)(=O)c2ccc(Cl)cc2)cc1` was tested. Which growth did it give?
A: 98.8% (inactive)

Q: `O=C1OC(c2ccccc2)=N/C1=C\c1ccc([N+](=O)[O-])cc1` was tested. Which growth did it give?
A: 106% (inactive)

Q: For `CC(Br)C(Br)c1cc2c(cc1Br)OCO2` (stereo unspecified), which growth is on record?
A: 107% (inactive)

Q: For `COc1ncc(-c2ccc3ncnc(Nc4cccc(Cl)c4)c3c2)cc1NS(=O)(=O)CCN1CCOCC1`, which growth is on record?
A: 5.82% (active)

Q: `CCCCC[C@@H]1Cc2cc(O)c(C(=O)O)c3c2[C@H](C[C@@]2(CCCO2)O3)O1` was tested. Which growth did it give?
A: 107% (inactive)

Q: Which growth does the source give for `CC(C)C[C@H](NC(=O)[C@@H](Cc1ccccc1)n1ccc(Nc2ccccc2)cc1=O)B(O)O` here?
A: -61% (active)

Q: For `N#CC1=C(N)n2nc(-c3ccncc3)nc2NC1c1cccc2ccccc12` (stereo unspecified), which growth is on record?
A: 97.4% (inactive)

Q: How did the growth turn out when `O=c1cc(C2NCCc3c2[nH]c2ccccc32)c2c(ccc3ccccc32)o1` (stereo unspecified) was run?
A: 95.1% (inactive)

Q: How did the growth turn out when `CC(C)CCC[C@@H](C)[C@H]1CC[C@H]2[C@@H]3CC[C@H]4C/C(=N/O)CC[C@]4(C)[C@H]3CC[C@]12C` was run?
A: 113% (inactive)

Q: With `COc1ccc(/C=C/C(=O)c2cccc(B(O)O)c2)cc1O` as the compound, how does the growth read?
A: -6.95% (active)

Q: For `O=c1oc2c([nH]c3ccc4ccccc4c32)c2ccccc12`, which growth is on record?
A: 109% (inactive)

Q: With `O=C(NCCc1c[nH]c2ccccc12)C1Cc2ccccc2CN1C(=O)c1ccco1` (stereo unspecified) as the compound, how does the growth read?
A: 104% (inactive)

Q: For `CC/C=C\C[C@H]1C/C=C2/C(=O)C(Cl)=C[C@@H]2C/C=C\CCCC(=O)O1`, which growth is on record?
A: -96.1% (active)

Q: `C/C(=N\NC(=O)CC#N)c1cc2cc(Cl)ccc2o1` was tested. Which growth did it give?
A: 102% (inactive)

Q: Which growth does the source give for `O=C(Nc1ccc(F)cc1)c1cc([N+](=O)[O-])ccc1O` here?
A: 56.1% (inactive)

Q: Which growth does the source give for `CCN(CC)CCSc1c2ccc(Cl)cc2nc2ccc(OC)cc12` here?
A: 24.5% (inactive)

Q: `O=[N+]([O-])c1ccc(S(=O)(=O)N2CCN(c3ccnc4cc(Cl)ccc34)CC2)c([N+](=O)[O-])c1` was tested. Which growth did it give?
A: 93% (inactive)

Q: `O=[N+]([O-])c1c(S(=O)(=O)O)cc2cc(S(=O)(=O)O)ccc2c1[N+](=O)[O-]` was tested. Which growth did it give?
A: 104% (inactive)

Q: Which growth does the source give for `Clc1nc(Cl)c2ncn(C/C=C/Cn3cnc4c(Cl)nc(Cl)nc43)c2n1` here?
A: 60.5% (inactive)

Q: For `CC(C)C[C@H](NC(=O)Cn1ccc(NCc2ccccc2)cc1=O)B(O)O`, which growth is on record?
A: -54.5% (active)

Q: `N#Cc1ccc(NC(=O)c2ccc3cccnc3c2O)cc1` was tested. Which growth did it give?
A: 26% (inactive)

Q: For `CCCCCCc1nc2c(c(C)nn2-c2ccccc2)c2c1CCCCC2`, which growth is on record?
A: 107% (inactive)

Q: Which growth does the source give for `Nc1nc(N)c2nc(CNc3ccc(C(=O)CC(CCC(=O)O)C(=O)O)cc3)cnc2n1` (stereo unspecified) here?
A: 49.8% (inactive)

Q: With `Nc1nc(Cl)c2c(ncn2Cc2ccc(CCl)cc2)n1` as the compound, how does the growth read?
A: 68.3% (inactive)

Q: With `CCOc1ccc(/C=C/C=N/NC(N)=S)cc1` as the compound, how does the growth read?
A: 73.7% (inactive)

Q: How did the growth turn out when `COc1cc(/C=C/C(=O)c2ccccc2O)ccc1OCCCOc1cc2c(cc1OC)C(=O)N1CCC[C@H]1C=N2` was run?
A: -3.51% (active)

Q: With `CC(CCc1ccccc1)NC(=O)c1n[nH]c(=O)c2ccccc12` (stereo unspecified) as the compound, how does the growth read?
A: 112% (inactive)

Q: `COc1cc(-c2nc(-c3nc4ccccc4[nH]3)cc3c2[nH]c2ccccc23)cc(OC)c1OC` was tested. Which growth did it give?
A: 31.7% (inactive)

Q: For `O=C(/C=C/CN1CCOCC1)Nc1cc2c(Nc3ccc(F)c(Cl)c3F)ncnc2cc1OCCOC(F)F`, which growth is on record?
A: 48.9% (inactive)

Q: For `COc1cc(NS(C)(=O)=O)ccc1Nc1c2ccc([N+](=O)[O-])cc2nc2c(C)cccc12`, which growth is on record?
A: -13% (active)

Q: `O=S(=O)(NCCCNc1cc(-c2cn(-c3ccccc3)nc2-c2cccc(O)c2)ccn1)c1cccc2ccccc12` was tested. Which growth did it give?
A: 49.8% (inactive)

Q: For `O=c1[nH]c(-c2cn(-c3ccc(Cl)cc3)nn2)nc2ccccc12`, which growth is on record?
A: 85.4% (inactive)

Q: Which growth does the source give for `CCN(C(=O)c1cc2ccccc2[nH]1)[C@H]1CCC[C@@H](NCc2ccc(OC)cc2)C1` here?
A: 89.6% (inactive)

Q: Which growth does the source give for `COc1ccc(/C=C/C(=O)c2ccc(B(O)O)cc2)cc1O` here?
A: 58.5% (inactive)

Q: How did the growth turn out when `Clc1ccc2c(c1)NC1(CCSc3ccccc31)n1nccc1-2` (stereo unspecified) was run?
A: 94.6% (inactive)

Q: For `O=C1NC(Cc2c[nH]c3ccccc23)C(=O)N1Cc1ccc(Cl)cc1` (stereo unspecified), which growth is on record?
A: 106% (inactive)

Q: How did the growth turn out when `CCCCCCCCCCC/C=C\C[C@H](O)C/C=C1/C(=O)C=C[C@@H]1C/C=C\CCCC(=O)OC` was run?
A: -46.2% (active)

test system: HS 578T breast; assay: as above; details: 10 µM unless noted

Q: Which growth does the source give for `O=S(=O)(NCCCNc1nccc(-c2c(-c3ccc(F)c(O)c3)nc3sccn23)n1)c1ccc(Cl)cc1` here?
A: 91.1% (inactive)

Q: `Nc1ccc(S(=O)(=O)c2ccc(Cl)cc2)cc1` was tested. Which growth did it give?
A: 96% (inactive)

Q: With `O=C1OC(c2ccccc2)=N/C1=C\c1ccc([N+](=O)[O-])cc1` as the compound, how does the growth read?
A: 82.6% (inactive)

Q: `CC(Br)C(Br)c1cc2c(cc1Br)OCO2` (stereo unspecified) was tested. Which growth did it give?
A: -96.5% (active)

Q: Which growth does the source give for `COc1ncc(-c2ccc3ncnc(Nc4cccc(Cl)c4)c3c2)cc1NS(=O)(=O)CCN1CCOCC1` here?
A: -21.1% (active)

Q: With `CCCCC[C@@H]1Cc2cc(O)c(C(=O)O)c3c2[C@H](C[C@@]2(CCCO2)O3)O1` as the compound, how does the growth read?
A: 122% (inactive)

Q: Which growth does the source give for `CC(C)C[C@H](NC(=O)[C@@H](Cc1ccccc1)n1ccc(Nc2ccccc2)cc1=O)B(O)O` here?
A: 22.8% (inactive)

Q: With `N#CC1=C(N)n2nc(-c3ccncc3)nc2NC1c1cccc2ccccc12` (stereo unspecified) as the compound, how does the growth read?
A: 80.5% (inactive)

Q: Which growth does the source give for `O=c1cc(C2NCCc3c2[nH]c2ccccc32)c2c(ccc3ccccc32)o1` (stereo unspecified) here?
A: 55.9% (inactive)

Q: For `CC(C)CCC[C@@H](C)[C@H]1CC[C@H]2[C@@H]3CC[C@H]4C/C(=N/O)CC[C@]4(C)[C@H]3CC[C@]12C`, which growth is on record?
A: 101% (inactive)

Q: How did the growth turn out when `COc1ccc(/C=C/C(=O)c2cccc(B(O)O)c2)cc1O` was run?
A: 32.9% (inactive)

Q: For `O=c1oc2c([nH]c3ccc4ccccc4c32)c2ccccc12`, which growth is on record?
A: 104% (inactive)

Q: How did the growth turn out when `O=C(NCCc1c[nH]c2ccccc12)C1Cc2ccccc2CN1C(=O)c1ccco1` (stereo unspecified) was run?
A: 118% (inactive)

Q: `CC/C=C\C[C@H]1C/C=C2/C(=O)C(Cl)=C[C@@H]2C/C=C\CCCC(=O)O1` was tested. Which growth did it give?
A: 17.6% (inactive)

Q: With `C/C(=N\NC(=O)CC#N)c1cc2cc(Cl)ccc2o1` as the compound, how does the growth read?
A: 14.9% (inactive)

Q: How did the growth turn out when `O=C(Nc1ccc(F)cc1)c1cc([N+](=O)[O-])ccc1O` was run?
A: 64% (inactive)

Q: Which growth does the source give for `CCN(CC)CCSc1c2ccc(Cl)cc2nc2ccc(OC)cc12` here?
A: 108% (inactive)

Q: With `O=[N+]([O-])c1ccc(S(=O)(=O)N2CCN(c3ccnc4cc(Cl)ccc34)CC2)c([N+](=O)[O-])c1` as the compound, how does the growth read?
A: 89.1% (inactive)

Q: Which growth does the source give for `O=[N+]([O-])c1c(S(=O)(=O)O)cc2cc(S(=O)(=O)O)ccc2c1[N+](=O)[O-]` here?
A: 98.7% (inactive)

Q: For `Clc1nc(Cl)c2ncn(C/C=C/Cn3cnc4c(Cl)nc(Cl)nc43)c2n1`, which growth is on record?
A: 46.3% (inactive)

Q: For `CC(C)C[C@H](NC(=O)Cn1ccc(NCc2ccccc2)cc1=O)B(O)O`, which growth is on record?
A: 8.69% (active)

Q: Which growth does the source give for `N#Cc1ccc(NC(=O)c2ccc3cccnc3c2O)cc1` here?
A: 53.8% (inactive)

Q: With `CCCCCCc1nc2c(c(C)nn2-c2ccccc2)c2c1CCCCC2` as the compound, how does the growth read?
A: 106% (inactive)

Q: `Nc1nc(N)c2nc(CNc3ccc(C(=O)CC(CCC(=O)O)C(=O)O)cc3)cnc2n1` (stereo unspecified) was tested. Which growth did it give?
A: 82.4% (inactive)

Q: For `Nc1nc(Cl)c2c(ncn2Cc2ccc(CCl)cc2)n1`, which growth is on record?
A: 94.1% (inactive)

Q: How did the growth turn out when `CCOc1ccc(/C=C/C=N/NC(N)=S)cc1` was run?
A: 95.3% (inactive)

Q: With `COc1cc(/C=C/C(=O)c2ccccc2O)ccc1OCCCOc1cc2c(cc1OC)C(=O)N1CCC[C@H]1C=N2` as the compound, how does the growth read?
A: 37.8% (inactive)

Q: For `CC(CCc1ccccc1)NC(=O)c1n[nH]c(=O)c2ccccc12` (stereo unspecified), which growth is on record?
A: 96.8% (inactive)

Q: For `COc1cc(-c2nc(-c3nc4ccccc4[nH]3)cc3c2[nH]c2ccccc23)cc(OC)c1OC`, which growth is on record?
A: 55.8% (inactive)

Q: Which growth does the source give for `O=C(/C=C/CN1CCOCC1)Nc1cc2c(Nc3ccc(F)c(Cl)c3F)ncnc2cc1OCCOC(F)F` here?
A: 23.1% (inactive)

Q: Which growth does the source give for `COc1cc(NS(C)(=O)=O)ccc1Nc1c2ccc([N+](=O)[O-])cc2nc2c(C)cccc12` here?
A: 58.4% (inactive)

Q: For `O=S(=O)(NCCCNc1cc(-c2cn(-c3ccccc3)nc2-c2cccc(O)c2)ccn1)c1cccc2ccccc12`, which growth is on record?
A: 15.6% (inactive)

Q: Which growth does the source give for `O=c1[nH]c(-c2cn(-c3ccc(Cl)cc3)nn2)nc2ccccc12` here?
A: 37% (inactive)

Q: With `CCN(C(=O)c1cc2ccccc2[nH]1)[C@H]1CCC[C@@H](NCc2ccc(OC)cc2)C1` as the compound, how does the growth read?
A: 89.3% (inactive)

Q: How did the growth turn out when `COc1ccc(/C=C/C(=O)c2ccc(B(O)O)cc2)cc1O` was run?
A: 70.7% (inactive)

Q: With `Clc1ccc2c(c1)NC1(CCSc3ccccc31)n1nccc1-2` (stereo unspecified) as the compound, how does the growth read?
A: 110% (inactive)

Q: Which growth does the source give for `O=C1NC(Cc2c[nH]c3ccccc23)C(=O)N1Cc1ccc(Cl)cc1` (stereo unspecified) here?
A: 108% (inactive)

Q: How did the growth turn out when `CCCCCCCCCCC/C=C\C[C@H](O)C/C=C1/C(=O)C=C[C@@H]1C/C=C\CCCC(=O)OC` was run?
A: 18% (inactive)
